Experimental data from PubChem BioAssay (NCI).
Compounds without any hit were thinned out: in the full panel of roughly 83,000, 20% have a hit.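 Activity criterion: percent growth below 10, measured after cells in 96-well plates were exposed to a single compound concentration for 48 hours.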 Values without a mark were called inactive. Activity calls are given as the source filed them.

Legend:
Experiment in all cases: NCI-60 one-dose screen, 48 h (100 = growth as untreated, 0 = no growth, -100 = all killed)
Conditions in all cases: 10 µM unless noted
NCI-H23 lung = tested on: NCI-H23 lung
NCI-H226 lung = tested on: NCI-H226 lung
NCI-H322M lung = tested on: NCI-H322M lung
HOP-62 NSCLC = tested on: HOP-62 NSCLC
NCI-H460 lung = tested on: NCI-H460 lung
NCI-H522 lung = tested on: NCI-H522 lung
A549/ATCC NSCLC = tested on: A549/ATCC NSCLC
786-0 renal = tested on: 786-0 renal
COLO 205 colon = tested on: COLO 205 colon

SMILES	growth (NCI-H23 lung)	growth (NCI-H226 lung)	growth (NCI-H322M lung)	growth (HOP-62 NSCLC)	growth (NCI-H460 lung)	growth (NCI-H522 lung)	growth (A549/ATCC NSCLC)	growth (786-0 renal)	growth (COLO 205 colon)
CC[C@H](CO)Nc1ccc2ncc(C#Cc3cncc(C(=O)Nc4ccc(CN5CCN(C)CC5)c(C(F)(F)F)c4)c3)n2n1	-80.8% (active)	-25.7% (active)	-16.6% (active)	-45% (active)	-93% (active)	-75.8% (active)	-0.341% (active)	-97.2% (active)	-92.5% (active)
C=C=COc1cccc(/C(N)=N/C(N)=N/c2nc3ccccc3s2)c1	75.9%	83.7%	103%	101%	93.9%	97%	104%	90.3%	112%
O=C(CN1CCN(c2cc(=O)n(-c3ccccc3)c3ccccc23)CC1)Nc1ccc(F)cc1	57.5%	63.6%	83.6%	83%	71.1%	66.1%	74.7%	81.9%	85.3%
CCN(CC)c1ccc(NC2=C(Cl)C(=O)c3nc(C)ccc3C2=O)cc1	-10.3% (active)	87.9%	109%	130%	100%	-44.3% (active)	100%	60.6%	101%
CCO/C=N/C1=C(C#N)C(c2ccc(OC)cc2)c2sc3c(CC)cccc3c2O1 (configuration not stated)	32.2%	61.8%	42.2%	54.8%	9.18% (active)	18.6%	47.1%	48.7%	34.4%
COc1ccc([C@H]2[C@H](O)C(=O)N2c2cc(OC)c(OC)c(OC)c2)cc1F	22.2%	32.6%	50.8%	23.7%	4.56% (active)	-56% (active)	18.5%	12%	-79.1% (active)
COc1ccc(-c2nc3cc(Cl)c(Cl)cc3n2CC(=O)N=Nc2c(O)[nH]c3ccc(OC)cc23)cc1	38.7%	-38.3% (active)	80.4%	43.2%	56.1%	69.3%	59.8%	82.5%	31.9%
NC(N)=Nc1ccc(Oc2cccc(Nc3ccc(Br)c(C(F)(F)F)c3)c2)cn1	-61% (active)	-78.1% (active)	-43.6% (active)	-46.1% (active)	-76.9% (active)	-64.8% (active)	-23.9% (active)	-67.8% (active)	-73.2% (active)
COc1cccc(C(=O)Nc2cccc(C#Cc3cccc4[nH]nc(N)c34)c2)c1	66.7%	49.2%	84.2%	63.4%	44.8%	21.1%	51.1%	80.2%	67.6%
O=S(=O)(Nc1ccc(I)cc1Cl)c1ccc(-c2cnc(C3CC3)o2)cc1	45.4%	62.5%	64.8%	52.7%	28.8%	34%	54.6%	40.4%	50.2%
CN1CCC(n2cc(Nc3ncc4c(=O)n(-c5c(Cl)cccc5Cl)cc(Br)c4n3)cn2)CC1	8.53% (active)	33.9%	41.9%	28%	1.23% (active)	-8.22% (active)	36.2%	20.5%	22.5%
CCNC(=O)N1CCc2cc(OC)c(OCCc3ccc(OC)c(N)c3)cc2C1c1cc(C)c(C)cc1C (configuration not stated)	41.8%	44.7%	53.6%	34.2%	4.34% (active)	5.26% (active)	19.6%	23.3%	55.9%
COc1ccc(OC)c(-c2nc(SCC(=O)c3ccc(Br)cc3)nc(Nc3ccc(S(N)(=O)=O)cc3)c2C#N)c1	58.4%	50%	81.7%	48.4%	20.8%	48%	67.4%	41.4%	68.4%
COc1cc(-c2nc3sccn3c2-c2ccnc(S(C)(=O)=O)n2)ccc1F	92.4%	94.5%	89.3%	108%	100%	93.4%	94.2%	102%	114%
CCO/C=N/C1=C(C#N)C(c2ccc(Cl)cc2)c2sc3c(C)cccc3c2O1 (configuration not stated)	25.2%	51.1%	43.6%	41.4%	4.89% (active)	8.93% (active)	26.9%	29.1%	4.67% (active)
COC(=O)c1[nH]nc2c1C1(C(=O)c3cccc4cccc1c34)C(C#N)=C(N)O2 (configuration not stated)	95%	91.8%	94.1%	97.5%	105%	100%	98.2%	99.5%	110%
O=C(CN1CCN(c2cc(=O)[nH]c3ccc(F)cc23)CC1)Nc1ccc(Cl)cc1	61.9%	16.5%	80.2%	43.9%	41.1%	13.1%	71.8%	36.3%	112%
COc1ccc(/C=C/C(=O)c2cccc(NC(=O)CSc3nc4ccccc4c(=O)n3-c3ccccc3)c2)cc1OC	106%	93.2%	105%	111%	100%	96.9%	91.5%	103%	123%
CCN1CCN(C(=O)[C@]23CCC(C)(C)C[C@H]2C2=CC[C@@H]4[C@@]5(C)Cc6c([nH]c7ccccc67)C(C)(C)[C@@H]5CC[C@@]4(C)[C@]2(C)CC3)CC1	87.7%	84.4%	89.1%	110%	76.5%	90.5%	59.7%	94.2%	102%
Cc1ccc2sc3c(c2c1)OC(N)=C(C#N)C3c1ccc(Cl)cc1 (configuration not stated)	86.2%	68%	99%	79.6%	56.2%	58.2%	96.9%	102%	96.7%
O=C(CCn1cc[n+](CC(=O)c2ccc(-c3ccccc3)cc2)c1)Nc1cccc2cccnc12	81.1%	83.3%	92.2%	102%	91.9%	48%	94.4%	97.7%	72.8%
Cc1cc(-c2ccc(Cl)cc2)n(Cc2nnc(SCC(=O)Nc3ccc(S(N)(=O)=O)cc3)n2C2CCCCC2)n1	99.4%	93.5%	97.2%	114%	105%	99.8%	98.4%	108%	116%
O=c1c2ccccc2nc(COc2ccccc2)n1NS(=O)(=O)c1ccc(Cl)cc1	82.8%	83%	82.9%	75%	96.1%	69.4%	86%	107%	95%
O=C(CSc1nc2ccccc2c(=O)n1-c1ccccc1)Nc1cccc(C(=O)/C=C/c2ccccc2Cl)c1	96.8%	97.1%	106%	118%	101%	97.4%	97.6%	105%	119%
COc1ccc(-c2nc3cccc(O)c3c(=O)n2Cc2ccccc2)cc1COc1ccc(NC(C)=O)cc1	62.5% [3 µM]	56.2% [3 µM]	67.6% [3 µM]	43.6% [3 µM]	4.9% [3 µM] (active)	52.5% [3 µM]	44.9% [3 µM]	54.7% [3 µM]	49.8% [3 µM]
O=C(Nc1nc2ccc([N+](=O)[O-])cc2s1)Nc1ccccc1Cl	9.48% (active)	30.7%	52.2%	28.2%	20.1%	0.0093% (active)	30.2%	48.5%	39.8%
CCO/C=N/C1=C(C#N)C(c2ccc(F)cc2)c2sc3c(C)cccc3c2O1 (configuration not stated)	27.1%	54.3%	37.6%	28.3%	4.32% (active)	7.88% (active)	22.4%	20.2%	15.5%
C[C@@H]1C[C@H]2C(=O)O[C@@H](C)C(NC(=O)[C@H](Cc3cc(F)cc(F)c3)NC(=O)Nc3ccc(C4CC4)cc3F)C(=O)N3CCC[C@H]3C(=O)N3CCCC[C@H]3C(=O)N[C@@H](CO)C(=O)N2C1 (some centres not stated)	34%	-5.28% (active)	48.3%	33.3%	14.4%	13.2%	25.7%	40.4%	-38.3% (active)
